From PubChem BioAssay
Calls of active or inactive are those of the source.

Legend:
[1] = anti-His antibody binders, primary screen, artefact control for SMM control protein annotation, biochemical, small-molecule microarray, 635 nm fluorescence (AID 1128); conditions: anti-His Alexa647 antibody binding, higher = more signal;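 also: score merges feature fluorescence with signal-to-noise for each printed compound spot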
[2] = test system: Human papillomavirus type 1a E7 protein (residues 1-88); experiment: HPV1a E7 small-molecule binders, primary screen, biochemical, small-molecule microarray, residues 1-88, 635 nm (AID 1129); conditions: small-molecule microarray binding, fluorescence 635 nm; higher = more signal
[3] = biological target: Focal adhesion kinase 1 (Homo sapiens) (UniProt Q05397); experiment: small-molecule microarray binders of FAK, primary screen, biochemical, 635/667 nm fluorescence, BSA, DTT (AID 1130); conditions: PTK2 binding, 635 nm fluorescence, higher = more signal;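 also: composite of spot emission at 667 nm and signal to noise over triplicate slides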
[4] = test system: Fibrinogen (Alexa647-labelled); experiment: fibrinogen binders on compound microarrays, profiling panel, artefact control for SMM control-protein annotation, biochemical, small-molecule microarray, 635/667 nm fluorescence (AID 1131); conditions: fibrinogen-A647 binding fluorescence, higher = more signal;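 also: z-score merges 667 nm fluorescence with per-spot signal-to-noise over triplicate slides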
[5] = biological target: Follistatin (Homo sapiens) (UniProt P19883); experiment: follistatin binders on small-molecule microarrays, primary screen, biochemical, small-molecule microarray, 635/667 nm fluorescence (AID 1132); conditions: FST binding, 635 nm fluorescence, higher = more signal
[6] = biological target: Fibroblast growth factor 2 (Homo sapiens) (UniProt P09038); experiment: FGF2 binders on small-molecule microarrays, primary screen, biochemical, small-molecule microarray, 635/667 nm fluorescence (AID 1133); conditions: small-molecule microarray binding, FGF2, fluorescence 635/667; higher = more signal
[7] = mitochondrial membrane potential change in A549 cells, profiling panel, cell-based, JC-1 fluorescence, basal, 24 h, 100 nL (AID 1138); conditions: higher = more signal;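 also: A549 lung adenocarcinoma cells under basal conditions with no added stimulus; test concentration not given here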
[8] = test system: Lefty1; experiment: Lefty1 binders on small-molecule microarrays, primary screen, biochemical, small-molecule microarray, 635/667 nm fluorescence (AID 1139); conditions: small-molecule microarray binding, fluorescence 635/667; higher = more signal
[9] = test system: wheat germ agglutinin (Triticum aestivum), Alexa647-labelled; experiment: wheat germ agglutinin binders on compound microarrays, profiling panel, artefact control for SMM control-protein annotation, biochemical, small-molecule microarray, 635/667 nm fluorescence (AID 1140); conditions: WGA-A647 binding, 635 nm fluorescence, higher = more signal;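 also: score merges 667 nm feature emission with signal to noise over triplicate slides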
[10] = biological target: Luciferin 4-monooxygenase (Photinus pyralis) (UniProt P08659); experiment: firefly luciferase enzyme inhibitors, primary screen, biochemical, luminescence, purified enzyme, 2006 set (AID 1141); conditions: SteadyGlo luminescence, 30 min, higher = more signal, called active from +8 up or from −8 down;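 also: cell-free assay with purified firefly luciferase at 100 ng per well in PBS; test concentration not given here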
Luciferin 4-monooxygenase (Photinus pyralis), sequence (P08659 whole entry, looked up): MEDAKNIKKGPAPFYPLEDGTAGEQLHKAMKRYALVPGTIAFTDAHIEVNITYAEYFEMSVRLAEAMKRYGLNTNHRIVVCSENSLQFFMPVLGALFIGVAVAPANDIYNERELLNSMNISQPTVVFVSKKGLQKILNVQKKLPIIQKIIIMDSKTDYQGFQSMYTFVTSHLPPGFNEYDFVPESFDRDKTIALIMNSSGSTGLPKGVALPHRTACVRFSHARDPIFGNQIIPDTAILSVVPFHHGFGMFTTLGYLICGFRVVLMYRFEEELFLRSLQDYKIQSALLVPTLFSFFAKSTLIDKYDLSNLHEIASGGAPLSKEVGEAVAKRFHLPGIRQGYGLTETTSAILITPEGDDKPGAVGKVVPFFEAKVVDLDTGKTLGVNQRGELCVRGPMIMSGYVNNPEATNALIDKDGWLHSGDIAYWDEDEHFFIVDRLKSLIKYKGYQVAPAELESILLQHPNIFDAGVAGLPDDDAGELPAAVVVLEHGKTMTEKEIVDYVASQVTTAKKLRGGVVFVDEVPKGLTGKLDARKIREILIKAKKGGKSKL

Follistatin (Homo sapiens), sequence (P19883 whole entry, looked up): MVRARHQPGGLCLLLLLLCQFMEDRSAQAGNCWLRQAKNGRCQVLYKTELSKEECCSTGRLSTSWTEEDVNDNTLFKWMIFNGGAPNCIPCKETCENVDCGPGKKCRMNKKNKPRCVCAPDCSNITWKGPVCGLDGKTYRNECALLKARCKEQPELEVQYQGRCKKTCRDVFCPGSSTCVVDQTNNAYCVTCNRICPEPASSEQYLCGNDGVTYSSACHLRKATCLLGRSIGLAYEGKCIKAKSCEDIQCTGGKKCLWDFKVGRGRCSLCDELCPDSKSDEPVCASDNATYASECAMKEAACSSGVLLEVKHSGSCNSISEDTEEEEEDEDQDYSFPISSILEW
Fibroblast growth factor 2 (Homo sapiens), sequence (P09038 whole entry, looked up): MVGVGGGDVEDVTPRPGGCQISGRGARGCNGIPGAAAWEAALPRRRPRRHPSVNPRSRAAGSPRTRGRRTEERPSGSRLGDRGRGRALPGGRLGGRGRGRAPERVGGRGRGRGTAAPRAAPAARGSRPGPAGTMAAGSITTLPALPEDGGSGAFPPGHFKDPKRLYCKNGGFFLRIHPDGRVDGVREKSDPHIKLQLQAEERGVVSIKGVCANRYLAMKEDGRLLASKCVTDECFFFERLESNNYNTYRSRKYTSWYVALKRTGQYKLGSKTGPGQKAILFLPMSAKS
Focal adhesion kinase 1 (Homo sapiens), sequence (Q05397 whole entry, looked up): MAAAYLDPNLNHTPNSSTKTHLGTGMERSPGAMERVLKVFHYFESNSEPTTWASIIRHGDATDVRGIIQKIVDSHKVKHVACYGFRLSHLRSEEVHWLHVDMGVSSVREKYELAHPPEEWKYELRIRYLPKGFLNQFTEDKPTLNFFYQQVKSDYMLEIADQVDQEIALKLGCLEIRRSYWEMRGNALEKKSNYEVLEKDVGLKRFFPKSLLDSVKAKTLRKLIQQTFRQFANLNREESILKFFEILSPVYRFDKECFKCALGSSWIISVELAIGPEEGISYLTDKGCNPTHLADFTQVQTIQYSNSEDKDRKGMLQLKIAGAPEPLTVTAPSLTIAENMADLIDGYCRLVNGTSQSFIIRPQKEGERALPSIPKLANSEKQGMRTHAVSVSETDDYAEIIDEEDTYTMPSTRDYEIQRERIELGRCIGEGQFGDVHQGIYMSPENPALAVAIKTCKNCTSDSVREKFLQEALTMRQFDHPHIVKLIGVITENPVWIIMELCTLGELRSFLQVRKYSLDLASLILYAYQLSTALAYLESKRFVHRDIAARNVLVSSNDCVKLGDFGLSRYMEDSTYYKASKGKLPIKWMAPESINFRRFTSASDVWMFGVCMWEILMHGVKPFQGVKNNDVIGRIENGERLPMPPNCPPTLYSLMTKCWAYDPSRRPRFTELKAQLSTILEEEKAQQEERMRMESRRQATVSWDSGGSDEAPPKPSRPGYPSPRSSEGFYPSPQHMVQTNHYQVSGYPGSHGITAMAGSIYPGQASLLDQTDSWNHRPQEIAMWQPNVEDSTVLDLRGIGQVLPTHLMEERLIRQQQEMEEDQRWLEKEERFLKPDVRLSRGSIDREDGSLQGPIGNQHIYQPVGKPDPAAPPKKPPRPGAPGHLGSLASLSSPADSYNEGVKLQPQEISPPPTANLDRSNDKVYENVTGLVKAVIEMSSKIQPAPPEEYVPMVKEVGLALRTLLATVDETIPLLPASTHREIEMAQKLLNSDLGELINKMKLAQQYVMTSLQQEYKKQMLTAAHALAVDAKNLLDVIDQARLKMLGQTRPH

Row | Compound | composite z-score [1] | composite z-score [2] | composite z-score [3] | composite z-score [4] | composite z-score [5] | composite z-score [6] | z-score [7] | composite z-score [8] | composite z-score [9] | z-score [10]
1 | CC1(C)C(=O)C(c2ccccc2)=C2CN3C(=O)N(CCc4ccccc4)C(=O)C3(Cc3ccc(C(F)(F)F)cc3)C=C21 (stereo not given) | 0.478 | 1.21 | 1.32 | 0.414 | 0.376 | -0.729 | 0.37 | -0.285 | 0.57 | 1.24 (inactive)
2 | COCCOC(=O)N1C(=O)[C@@]2(c3cc(C#CCC(C(=O)OC)C(=O)OC)ccc31)[C@H](C(=O)NC[C@H](O)c1ccccc1)[C@H]1C(=O)O[C@H](c3ccccc3)[C@H](c3ccccc3)N1[C@@H]2c1ccc(O)cc1 | 2.58 | 1.17 | 0.983 | -0.6 | 0.22 | 0.501 | -0.464 | 0.464 | 1.02 | -0.296 (inactive)
3 | CCN(CC)c1ccc(N2CC=CC34O[C@@H]5C=CCCOC(=O)C5[C@H]3C(=O)N(CCO)[C@@H]4C2=O)cc1 (stereo not given in full) | -0.827 | -1.74 | -0.491 | -1.21 | -0.722 | -1.01 | 0.108 | -1 | -0.553 | -0.643 (inactive)
4 | CC1CC/C=C\[C@H]2OC34C=CCN(CCN5CCOCC5)C(=O)[C@H]3N(C(C)CO)C(=O)[C@@H]4C2C(=O)O1 (stereo not given in full) | -0.172 | -1.04 | -0.421 | -1.99 | 0.446 | -0.439 | 0.224 | 0.582 | -0.928 | -1.39 (inactive)
5 | [N-]=[N+]=Nc1ccccc1C[C@]1(C(=O)NCc2ccccc2)COC(c2ccc(OCCCO)cc2)=N1 | 1.39 | 1.2 | 0.467 | 0.963 | 1.16 | 0.17 | 1.85 | 0.556 | 1.14 | -5.16 (inactive)
6 | COc1ccc([Si](C)(C)[C@H]2[C@H](CCO)O[C@@]3(C(=O)N(Cc4ccccc4)c4ccc(N5CCOC5=O)cc43)[C@@H]2C)cc1 | 0.783 | 0.981 | 0.0096 | 0.773 | 0.701 | 1.11 | 0.571 | 0.385 | 0.986 | 0.446 (inactive)
7 | C=CCC(OC(C)=O)[C@@H]1[C@@H](N(Cc2ccc(-c3ccccc3)cc2)C(=O)c2ccc(C)cc2)c2cc(OCCCO)ccc2N1C(=O)Cc1ccc2ccccc2c1 (stereo not given in full) | 0.0102 | -0.823 | -0.0958 | 0.0701 | 0.37 | -0.154 | 3.13 | 0.293 | 0.0607 | -2.19 (inactive)
8 | C=CCN1C(=O)[C@]2(O[C@H](CCO)[C@@H]([Si](C)(C)c3ccc(OC)cc3)[C@@H]2C)c2cc(N3C(=O)COc4ccccc43)ccc21 | 1.3 | 0.853 | 0.179 | 0.55 | 0.618 | 0.405 | -1.46 | 0.465 | 0.441 | -0.401 (inactive)
9 | CCOC(=O)C1=CCC(c2ccco2)N(S(=O)(=O)c2ccc(C)cc2)C1 (stereo not given) | 1.1 | 1.2 | 0.841 | 0.965 | 1.1 | 0.377 | -0.664 | 0.851 | 0.832 | -1.58 (inactive)
10 | CN1C(=O)[C@@]2(Cc3ccccc3)N=C(c3ccc(OCCCO)cc3)O[C@H]2c2ccccc21 | 1.32 | 1.22 | 0.241 | 0.619 | 1.48 | 1.25 | 0.558 | 0.941 | 0.3 | -6.41 (inactive)
11 | COCCOC(=O)N1C(=O)[C@@]2(c3cc(C#CCNC(N)=O)ccc31)[C@H](c1ccc(OCCO)cc1)N1[C@H](c3ccccc3)[C@H](c3ccccc3)OC(=O)[C@H]1[C@@H]2C(=O)NC[C@H](O)c1ccccc1 | 0.626 | 0.984 | 0.445 | 0.942 | 1.37 | 1 | -1.19 | 1.16 | 0.768 | 0.0945 (inactive)
12 | COCCOC(=O)N1C(=O)[C@@]2(c3cc(C#CCC(C(=O)OC)C(=O)OC)ccc31)[C@H](C(=O)NC[C@H](O)c1ccccc1)[C@H]1C(=O)O[C@H](c3ccccc3)[C@H](c3ccccc3)N1[C@@H]2c1ccc(OCCO)cc1 | 1.02 | 1.19 | 0.427 | 0.891 | 1.4 | 1.58 | -1.58 | 1.32 | 0.309 | -0.997 (inactive)
13 | COc1ccc(C(O)C2C=CC3C(=O)N(c4ccccc4)C(=O)C3N2Nc2ccc(C(C)C)cc2)c2ccccc12 (stereo not given) | 1.74 | 1.25 | 0.588 | 0.976 | 0.862 | -0.25 | 0.543 | 0.031 | 0.838 | -1.65 (inactive)
14 | O=C1C2C=CC(C(O)c3ccc4c(c3)OCO4)N(Nc3ccccc3)C2C(=O)N1c1ccccc1 (stereo not given) | 0.496 | 1.21 | 0.617 | 0.979 | 1.03 | -0.337 | 0.279 | 0.153 | 0.942 | 0.465 (inactive)
15 | CCCCCCCCCCC(O)C1C=CC2C(=O)N(C)C(=O)C2N1Nc1cc(OC)c(OC)c(OC)c1 (stereo not given) | 0.255 | 0.242 | 0.55 | -0.203 | -0.763 | -1.44 | 1.06 | -0.946 | 0.458 | -0.819 (inactive)
16 | Cc1ccccc1C(O)C1C=CC2C(=O)NC(=O)C2N1Nc1ccc(Cl)cc1Cl (stereo not given) | 0.817 | 1.18 | 0.276 | 0.866 | 0.802 | -0.344 | -1.06 | 0.518 | 0.951 | -1.08 (inactive)
17 | C=C(/C(=C/C[C@H](OC(=O)c1ccncc1)c1cccc(OCCO)c1)c1cnc2ccccc2c1)C(C)C | 0.291 | 0.952 | 0.807 | 0.247 | 1.46 | 1.85 | 0.945 | 1.6 | 1.33 | -0.799 (inactive)
18 | COCCCNC(=O)[C@@H]1c2ccccc2C(=O)N(C2Cc3ccccc3C2)[C@H]1c1ccc(CO)cc1 | 3.04 | 1 | 0.407 | -0.284 | 1.08 | 1.35 | 2.76 | 0.278 | -0.196 | -0.714 (inactive)
19 | COCC(=C=CC[C@H](O)c1cccc(OCCO)c1)C[C@H](O)COCc1ccccc1 | 1.09 | 1.11 | 1.24 | -0.749 | 1.21 | 1.23 | -0.177 | 0.88 | -0.41 | -0.496 (inactive)
20 | CC(CO)N1C(=O)[C@@H]2[C@H]3C(=O)OCC=C[C@H]3OC23C=CCN(c2ccc(Cl)cc2)C(=O)[C@@H]13 (stereo not given in full) | -0.715 | -1.39 | 0.0657 | -2.3 | -2.57 | -1.07 | 1.18 | -2.1 | -1.81 | -0.619 (inactive)
21 | COC(=O)c1c2oc(c1C(=O)OC)C(=O)N1CCC[C@H]1Cn1nncc1CN(Cc1ccccc1)C(=O)N[C@H](CO)CC2 | 0.328 | -0.243 | 0.291 | 0.676 | 0.423 | 1.04 | 0.39 | 0.783 | 0.18 | -1.29 (inactive)
22 | COc1ccc(CCNC(=O)[C@@]2(Cc3ccccc3I)c3ccccc3C(=O)N(Cc3ccccc3Cl)[C@H]2c2ccc(CO)cc2)cc1 | 0.0199 | 0.899 | 0.196 | 0.0632 | 0.0376 | 0.0031 | 0.311 | -0.321 | 0.0638 | -0.0513 (inactive)
23 | O=C1NC(=O)C2C1C=CC(C(O)c1ccccn1)N2Nc1ccc(Cl)cc1Cl (stereo not given) | 0.713 | 0.676 | 0.473 | 0.717 | 0.101 | 0.0367 | 1.07 | 0.181 | 1.11 | 0.237 (inactive)
24 | [N-]=[N+]=NC[C@H](Cc1ccccc1)NC(=O)c1ccccc1 | 0.568 | -0.165 | 0.161 | -0.0208 | -0.487 | -0.0599 | 1.21 | -0.156 | 0.736 | -0.53 (inactive)
25 | Cc1ccc(S[C@]2(C(=O)NCC(C)C)CC(=O)N(C3Cc4ccccc4C3)[C@@H]2c2ccc(CO)cc2I)cc1 | -0.258 | 0.27 | -0.199 | -1.13 | -0.615 | -1.02 | -0.244 | -1.38 | -0.463 | -0.063 (inactive)
26 | CC(C)[C@H]1NC(=O)[C@@]23C(=O)N[C@@H](Cc4ccccc4)C2[C@H](C)[C@@]2(C)O[C@H]2C3/C=C/CCC/C=C/CNC(=O)[C@H](Cc2ccccc2)NC1=O (stereo not given in full) | 0.123 | 0.369 | 0.205 | -0.684 | 0.283 | -0.0659 | -0.69 | 1.03 | -0.755 | -0.388 (inactive)
